Screens as filed in PubChem BioAssay.
TRHR ag: TRH receptor (human) agonism. P34981. TRHR cells, calcium flux fluo-8, FDSS agonist mode. activation, % at 2 µM. 360,000 tested, 0.18% active; note: 0% is about no effect
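Fluo-8-loaded TRHR cells; 10 s baseline, compound added, kinetic Ca2+ fluorescence read 1/s, agonist mode.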
D1 potentiator: enhances dopamine response at the human D1 receptor; P21728; HEK293 TREx D1 cells, calcium flux, dopamine EC20 potentiation; potentiation, % at 10 µM; 360,000 tested, 0.036% active; AID 504651; in the data active = potentiation above about 30%; note: 0% is about no effect
Target sequence (P21728 whole entry, looked up): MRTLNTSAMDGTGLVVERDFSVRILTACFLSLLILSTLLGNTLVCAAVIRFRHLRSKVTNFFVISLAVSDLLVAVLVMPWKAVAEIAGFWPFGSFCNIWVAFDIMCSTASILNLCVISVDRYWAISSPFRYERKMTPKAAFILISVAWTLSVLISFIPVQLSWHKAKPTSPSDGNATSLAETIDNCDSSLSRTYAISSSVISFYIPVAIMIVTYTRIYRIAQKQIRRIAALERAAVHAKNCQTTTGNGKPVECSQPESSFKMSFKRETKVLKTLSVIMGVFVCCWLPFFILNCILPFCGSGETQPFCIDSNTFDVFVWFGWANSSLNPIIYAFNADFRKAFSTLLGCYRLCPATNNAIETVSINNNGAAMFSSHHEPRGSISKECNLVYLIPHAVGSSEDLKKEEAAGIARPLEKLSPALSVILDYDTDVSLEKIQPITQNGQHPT
D1 antag: antagonists of human D1 dopamine receptor; HEK293 TREx D1 cells, calcium flux, dopamine EC80; hits give low values; 360,000 tested, 3.2% active; AID 504652; activity change, negative = inhibition, % at 10 µM; P21728; in the data active = activity change below about -30%; note: % is set by controls: 0 for no effect and ±100 for the full control effect
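Compound effects on dopamine-evoked calcium signalling were measured in tetracycline-induced HEK293 Trex D1 cells. Dopamine at EC80 followed a 180 s compound pre-read, and fluorescence was tracked kinetically for 180 s more.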
TRHR PAM: allosteric enhancers of human TRH receptor; P34981; TRHR cells, fluo-8 calcium fluorescence, EC20 TRH enhancement; enhancement, % at 2 µM; 360,000 tested, 0.66% active; in the data active = enhancement above about 30%; note: 0% is about no effect
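Enhancer read-out: after compound pinning and an initial kinetic agonist-mode read, an EC20 of TRH (10 nM final) was injected and fluo-8 calcium signal (Ex 480/Em 530) followed at 1 s/cycle for 100 cycles in TRHR-expressing cells.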
D1 ag: agonists of human D1 dopamine receptor | P21728 | HEK293 T-REx D1 cells, calcium flux, agonist mode | activation, % at 2 µM | 360,000 tested, 1% active | AID 504660; note: 0% is about no effect
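Agonism was scored from calcium flux recorded over 180 s (1 read/s) after pintool compound addition, following a 10-cycle baseline. Cells were inducible force-coupled HEK293 TREx D1, plated overnight at 30 C and loaded with no-wash calcium dye.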
An asterisk follows results filed as active. The list is not random: actives were taken first. Their share in the collection is about 4.7%. Cut-off read from the data, not from the text of the source, unless noted: active = activation above about 30%; inactive = the rest.

SMILES	TRHR ag	D1 potentiator	D1 antag	TRHR PAM	D1 ag
CSc1ccc(C2c3c(oc4cc(C)cc(C)c4c3=O)C(=O)N2Cc2ccco2)cc1 (stereo not given)	0	4	-10	-4	0
CCc1ccc(NC(=O)C2CCCN(S(=O)(=O)c3ccc4c(c3)oc(=O)n4C)C2)cc1 (stereo not given)	-1	-3	-19	1	0
N#C/C(=C(/O)c1ccc([N+](=O)[O-])s1)c1nc2ccccc2[nH]1	4	-3	-8	-5	29
CCOC(=O)c1c(C)[nH]c(C(=O)N(C)Cc2cccc(OC)c2OC)c1C	-1	-7	2	4	38*
CN(C)C(CNc1ccc(C(F)(F)F)cn1)c1ccccc1 (stereo not given)	2	-7	3	10	8
CCCCN1C(=O)C2Cc3c([nH]c4ccccc34)CN2C1=S (stereo not given)	6	1	-33*	-4	16
CC(=O)c1cccc(NC(=O)Cn2cnc3c2c(=O)n(C)c(=O)n3C)c1	1	-1	7	-5	-1
Oc1ccc(N=Nc2n[nH]c(-c3ccc(Br)cc3)n2)cc1	0	6	-39*	9	1
CC(=O)c1cccc(Nc2cc(C)nc3ccc(C)cc23)c1	0	-20	-40*	-1	-1
COc1ccc(C(C(=O)NC2CCCCC2)N(Cc2cccnc2)C(=O)c2snc(C(N)=O)c2N)cc1 (stereo not given)	0	-7	-34*	-6	1
COc1ccccc1NC(=O)Cn1c(=O)c(CNc2ccccc2)cc2cc(OC)c(OC)cc21	-1	-2	2	3	69*
O=C(Cn1cc2c(n1)CCCC2)NCCCN1CCN(Cc2ccccc2)CC1	0	-5	-24	6	1
Cc1cc(C)n2nc(CNC(=O)c3ccccc3Cl)nc2n1	1	-5	-4	-4	1
COc1ccccc1CNCC(O)Cn1c2ccccc2c2ccccc21 (stereo not given)	6	-5	-10	13	90*
O=[N+]([O-])c1cccc(S(=O)(=O)Nc2nc3ccccc3nc2Nc2cccc(S(=O)(=O)N3CCCCC3)c2)c1	1	-6	-32*	-20	20
O=S(=O)(Nc1cccc(CCc2ccccn2)c1)c1ccc2ccccc2c1	0	-6	4	3	32*
COc1ccc(-c2nc(NC(=O)c3[nH]c(C)c(C(C)=O)c3C)sc2C)cc1	0	-12	-91*	1	15
CC(C)(C)OC(=O)CC(=O)NNC(=O)c1nc2ccccc2[nH]1	-1	3	-16	4	0
Cc1ccc(C(CC(=O)Nc2cc(C)cc(C)c2)N2Cc3ccccc3C2=O)cc1 (stereo not given)	0	-3	-3	-3	3
Cc1ccc(O)c(NC(=O)c2ccc(Br)c(S(=O)(=O)N3CCCCC3)c2)c1	-1	-2	-58*	-1	14
Cc1cccc(Cn2c(=O)n(Cc3ccco3)c(=O)c3ccccc32)c1	0	1	-15	-6	2
CCCCOc1ccc(CNC(=O)C2CCN(c3nnc(-n4cccc4CNc4ccc(C)cc4)s3)CC2)cc1	0	-4	9	-6	-1
CCC(C)(C)n1nnnc1C(C(C)C)N(Cc1cccnc1)Cc1ccco1 (stereo not given)	0	3	-44*	21	-1
CN1CCN(C(=O)CCN2C(=O)/C(=C\c3ccc(Cl)cc3)SC2=S)CC1	1	-3	-43*	1	16
CCCc1cc(C(=O)OCC(=O)N(CCC)c2c(N)n(Cc3ccccc3)c(=O)[nH]c2=O)sc1C	0	40*	61	3	24
SMILES	TRHR ag	D1 potentiator	D1 antag	TRHR PAM	D1 ag
COc1ccc(NS(=O)(=O)c2ccc(C(=O)N(C)Cc3cccs3)cc2)cc1	5	2	-35*	5	60*
Cn1cnc(S(=O)(=O)N2CCN(c3cccc(C(F)(F)F)c3)CC2)c1	0	-6	-32*	0	10
COc1ccc(N(C(=O)CNC(=O)c2ccco2)C(C(=O)NCC2CCCO2)c2ccccc2)cc1 (stereo not given)	0	-6	-2	-6	1
CCOc1ccc(C2CC(=O)N(c3cccc(F)c3)C3=C2C(=O)OC3)cc1 (stereo not given)	0	-2	-10	-3	1
Cc1ccc(OCC(=O)NNC(=S)NC(=O)c2ccc(Br)o2)c(C)c1	-2	2	-13	3	41*
COc1cc2c(cc1OC)n(CC(=O)c1cc(C)ccc1C)c(=O)n1nc(CCn3nc(C)cc3C)nc21	0	1	-14	2	1
